Measurements taken from PubChem BioAssay (EPA / NIEHS).
“And” between values parts separate entries of the source, which are not always exact repeats. Equal entries are not always repeated. Records with an inconclusive call do not appear. The source holds several records for some structures; these can differ, active in one and inactive in another. The source made the active and inactive calls. The calls were made as follows, unless noted: active = hit-call score of the fitted dose curve at least 0.9, where 1 is the maximum; inactive = score below 0.9.

Experiments:
[1] = CCTE_Shafer_MEA_dev_active_electrodes_number: CCTE's Neural Network Formation Assay for Number of Active Electrodes, Shafer Lab (AID 2284040; active = hit-call score of the fitted dose curve at least 0.9, where 1 is the maximum;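 as to AC50: potency for loss of active electrodes versus DMSO so lower counts are hits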)
How it was run: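 Primary rat cortical neurons on 16-electrode MEA wells, exposed from day 0 through day 12 with compound renewed at DIV 5 and 9 feeds. Active electrodes (mean firing ≥5 spikes/min) counted at DIV 5, 7, 9, 12; trapezoidal AUC across days, loss-of-signal versus DMSO.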

[2] = biological target: Estrogen receptor (Homo sapiens) (UniProt P03372); test: CCTE_Deisenroth_AIME_384WELL_LUC_Shift: CCTE's 384-well Estrogen Receptor Transactivation Assay with AIME metabolic competence data shift (ERTA luciferase; difference in metabolism positive and negative), Deisenroth Lab (AID 2284041);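 also: shift is response with S9 minus without S9 so positive means metabolism raised ER signal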
Estrogen receptor (Homo sapiens), sequence (P03372 whole entry, looked up): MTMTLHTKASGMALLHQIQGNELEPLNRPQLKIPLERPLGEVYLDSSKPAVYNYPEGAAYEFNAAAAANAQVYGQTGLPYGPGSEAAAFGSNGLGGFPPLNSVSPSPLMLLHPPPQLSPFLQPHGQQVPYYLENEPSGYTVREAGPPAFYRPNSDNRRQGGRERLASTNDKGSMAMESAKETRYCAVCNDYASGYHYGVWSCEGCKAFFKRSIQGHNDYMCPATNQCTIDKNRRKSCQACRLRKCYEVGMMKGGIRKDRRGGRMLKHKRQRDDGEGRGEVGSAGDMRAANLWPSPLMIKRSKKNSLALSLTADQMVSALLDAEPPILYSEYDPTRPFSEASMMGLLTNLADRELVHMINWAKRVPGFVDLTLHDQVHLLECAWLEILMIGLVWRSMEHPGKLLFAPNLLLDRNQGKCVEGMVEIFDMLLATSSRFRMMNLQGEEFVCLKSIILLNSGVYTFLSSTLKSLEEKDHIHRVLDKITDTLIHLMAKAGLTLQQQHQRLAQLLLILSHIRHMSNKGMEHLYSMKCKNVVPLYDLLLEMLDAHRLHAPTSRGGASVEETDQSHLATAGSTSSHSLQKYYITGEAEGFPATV
How it was run: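 Test chemicals (0.002–200 uM, 10-point) were pre-incubated 2 h with alginate microspheres containing phenobarbital/beta-naphthoflavone-induced male Sprague Dawley rat liver S9 or water, then medium was transferred to VM7Luc4E2 cells for 24 h luciferase readout; shift = S9-positive minus S9-negative normalized response.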

[3] = CCTE_Shafer_MEA_dev_burst_rate: CCTE's Neural Network Formation Assay for Burst Rate, Shafer Lab (AID 2284042);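 as to AC50: potency for loss of burst rate below DMSO control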
How it was run: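 Cells plated, treated day 0; recorded DIV 5, 7, 9, 12; fed and re-treated DIV 5, 9. Endpoint: bursts per recording time, active-electrode well mean, trapezoidal AUC, fitted in decreasing direction against DMSO baseline.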

[4] = CCTE_Shafer_MEA_dev_bursting_electrodes_number: CCTE's Neural Network Formation Assay for Number of Bursting Electrodes, Shafer Lab (AID 2284043; active = hit-call score of the fitted dose curve at least 0.9, where 1 is the maximum;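 as to AC50: potency is for loss of bursting electrodes relative to DMSO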)
How it was run: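 Read-out is the per-well number of electrodes bursting at least once every 2 minutes, recorded on days 5, 7, 9 and 12 and collapsed by trapezoidal area under the curve. Cultures were primary rat cortical neurons on MEA plates, treated continuously from plating.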

[5] = CCTE_Shafer_MEA_dev_per_burst_interspike_interval: CCTE's Neural Network Formation Assay for Burst Interspike Interval, Shafer Lab (AID 2284044);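 also: mean spike spacing inside bursts as AUC over recordings on days 5 7 9 12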;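 as to AC50: potency for a decrease of within-burst interspike interval below DMSO level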
How it was run: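 Rat cortical primary cultures, 16 electrodes/well; compound from plating, renewed with full media change DIV 5 and 9. Spikes via adaptive detector; per-burst ISI well-mean over active bursting electrodes; AUC of DIV 5/7/9/12 recordings; loss-direction fit vs DMSO.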

[6] = CCTE_Shafer_MEA_dev_burst_duration_mean: CCTE's Neural Network Formation Assay for Mean Burst Duration, Shafer Lab (AID 2284045);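 as to AC50: curve fitted for loss meaning shorter burst duration than DMSO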
How it was run: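 Read-out: average first-to-last-spike interval within single-electrode bursts, averaged over bursting electrodes per well, then summarised as area under the curve across days 5, 7, 9 and 12. Developing rat cortical networks were exposed from day 0.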

[7] = CCTE_Shafer_MEA_dev_interburst_interval_mean: CCTE's Neural Network Formation Assay for Mean Interburst Interval, Shafer Lab (AID 2284046);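 also: well-mean interburst interval of bursting electrodes as AUC over four recording days; curve fitted for decrease in interburst interval relative to DMSO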
How it was run: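 Developing rat cortical networks on 48-well MEAs receive compound from the day of plating. Burst intervals from each active electrode are averaged per well, and AUC over the recording days is fitted in the negative direction against DMSO.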

[8] = CCTE_Shafer_MEA_dev_inter_network_spike_interval_mean: CCTE's Neural Network Formation Assay for Mean Inter-network Spike Interval, Shafer Lab (AID 2284047);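 as to AC50: potency for a decrease in mean inter-network spike interval below DMSO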
How it was run: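 Rat cortical cultures, 1.5 x 10^5 cells/well on 48-well MEA plates; continuous exposure days 0–12, medium and compound refreshed DIV 5, 9. Mean time between consecutive network-spike peaks; AUC across DIV 5/7/9/12; DMSO baseline, negative fitting direction.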

[9] = CCTE_Shafer_MEA_dev_network_spike_number: CCTE's Neural Network Formation Assay for Number of Network Spikes, Shafer Lab (AID 2284048);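 also: synchronized bursts across electrodes counted on days 5 7 9 12 and integrated as AUC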;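 as to AC50: fit as a loss of signal meaning fewer network spikes than DMSO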
How it was run: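 Developing networks of primary rat cortical neurons are treated over 12 days starting at plating, with media and compound fully replaced on DIV 5 and 9. Network spike counts from four recording days are integrated as trapezoidal AUC.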

[10] = CCTE_Shafer_MEA_dev_network_spike_peak: CCTE's Neural Network Formation Assay for Mean Number of Electrodes in Network Spike, Shafer Lab (AID 2284049);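 as to AC50: fitted for loss of signal meaning fewer electrodes in network spikes than DMSO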
How it was run: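 Rat cortical primary culture, 1.5 x 10^5 cells/well, 48-well MEA (16 electrodes/well). Dosing day 0 through DIV 12, full media/compound exchange DIV 5, 9. AxIS adaptive spike detection; AUC over days 5/7/9/12; loss-of-signal vs DMSO.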

[11] = CCTE_Shafer_MEA_dev_network_spike_duration_std: CCTE's Neural Network Formation Assay for Standard Deviation of Network Spike Duration, Shafer Lab (AID 2284052);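 also: area under curve of spike duration SD across recording days 5 to 12; hits are decreases in network spike duration SD versus DMSO vehicle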
How it was run: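 Read-out is the trapezoidal area-under-the-curve across recordings made on days 5, 7, 9 and 12, fitted in the negative direction against DMSO baseline. Neurons were primary rat cortical cells treated from day 0, with treatment renewed at each feed.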

[12] = CCTE_Shafer_MEA_dev_per_network_spike_spike_number_mean: CCTE's Neural Network Formation Assay for Mean Number of Spikes in a Network Spike, Shafer Lab (AID 2284053);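 as to AC50: fitted as decrease in spikes per network spike relative to DMSO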
How it was run: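 Continuous twelve-day exposure of developing rat cortical networks grown over 16 microelectrodes per well; spontaneous firing is captured at four time points, and the per-network-spike spike number is integrated over development by trapezoidal AUC.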

[13] = CCTE_Shafer_MEA_dev_per_network_spike_spike_percent: CCTE's Neural Network Formation Assay for Percent of Spikes in a Network Spike, Shafer Lab (AID 2284054)
How it was run: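 Rat primary cortical cultures, 1.5 x 10^5 cells/well on MEA. Continuous compound exposure d0–12, medium/compound renewed DIV 5, 9. Network-spike spike % (0.05 s peak window), AUC over 4 recordings, DMSO baseline.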

[14] = UKN5_HCS_SBAD2_cell_viability: Viability Assessment in the University of Konstanz (UKN) Leist Lab Neurite Outgrowth Assay in human iPSC-derived immature Dorsal Root Ganglia Neurons (UKN5) (AID 2284056)
How it was run: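 iPSC-derived immature peripheral neurons (SBAD2) seeded on Matrigel with CHIR99021, SU5402 and DAPT, dosed 1 h later for 24 h. Viability from Hoechst H-33342 and calcein-AM live staining, high-content imaging; bidirectional fit versus DMSO.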

[15] = CCTE_Shafer_MEA_acute_AB: CCTE's Alamar Blue Assay for Cytotoxicity in the Neural Acute Assay, Shafer Lab (AID 2284069; active = hit-call score of the fitted dose curve at least 0.9, where 1 is the maximum;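 also: active compounds lower the viability signal compared with DMSO wells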)
How it was run: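 Metabolic activity in chemically exposed rat cortical neurons (MEA cultures, day 13/15 post-plating) measured via CellTiter Blue resazurin reduction, 544/590 nm fluorescence; fitted relative to DMSO, with signal loss indicating reduced viability.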

[16] = UKN5_HCS_SBAD2_neurite_outgrowth: University of Konstanz (UKN) Leist Lab Neurite Outgrowth Assay in human iPSC-derived immature Dorsal Root Ganglia Neurons (UKN5) (AID 2284070); conditions: actives raise or lower the signal
How it was run: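 SBAD2 iPSC-derived immature peripheral neurons on Matrigel, 100.000 cells/cm2, medium with CHIR99021 (1.5 uM), SU5402 (5 uM), DAPT (5 uM); compound added 1 h post-seeding for 24 h. Calcein-AM neurite area by high-content imaging; Hoechst H-33342 viability; bidirectional fit vs DMSO.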

[17] = CCTE_Shafer_MEA_acute_LDH: CCTE's Lactate Dehydrogenase Assay for Cytotoxicity in the Neural Acute Assay, Shafer Lab (AID 2284086; active = hit-call score of the fitted dose curve at least 0.9, where 1 is the maximum;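 also: active means LDH release rises above DMSO vehicle level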)
How it was run: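 Medium from rat cortical neuron MEA cultures sampled right after the 40 min compound-exposure recording; released LDH measured by absorbance at 490 nm. Analyzed as signal gain relative to DMSO.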

[18] = CCTE_Shafer_MEA_dev_mutual_information_norm: CCTE's Neural Network Formation Assay for Mutual Information Normalization, Shafer Lab (AID 2284091);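 as to AC50: mutual information between electrodes summarised as area under curve across four recording days; potency is for a decrease in mutual information relative to DMSO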
How it was run: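 Developing rat cortical networks on 16-electrode MEA wells are treated throughout formation (DIV 0–12). Shared electrode information is recorded four times, converted to area-under-curve, and fitted for decreases against DMSO vehicle.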

DIO2 (gene 1734) = test: CCTE_GLTED_hDIO2: CCTE's human Deiodinase 2 (DIO2) Inhibition Assay, Great Lakes Toxicology and Ecology Division (GLTED) Lab (AID 2284050; active = hit-call score of the fitted dose curve at least 0.9, where 1 is the maximum)
How it was run: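 Cell-free human DIO2 incubated 3 h with chemical; liberated iodide quantified by Sandell-Kolthoff absorbance. Triplicate plates; loss of signal fitted vs DMSO.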

DIO3 (gene 1735) = test: CCTE_GLTED_hDIO3: CCTE's human Deiodinase 3 (DIO3) Inhibition Assay, Great Lakes Toxicology and Ecology Division (GLTED) Lab (AID 2284055; active = hit-call score of the fitted dose curve at least 0.9, where 1 is the maximum;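 also: potency is for inhibition seen as loss of released iodide signal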)
How it was run: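 Human DIO3 from an adenovirus expression system is incubated 3 h with test chemical. Released iodide is quantified by Sandell-Kolthoff absorbance, in triplicate plates. Loss of signal is fitted relative to DMSO.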

Measured: AC50

CCOP(=O)(OCC)Oc1nc(Cl)c(Cl)cc1Cl
active: [1] 904 nM and 8.09 µM | [4] 852 nM and 6.59 µM | [9] 2.98 µM | [10] 3.32 µM and 9.79 µM | [11] 2980 nM | [12] 3.09 µM and 15 µM | [13] 7.07 µM | [14] 18.3 µM | [16] 14.6 µM | [18] 872 nM and 2.17 µM
inactive: [1] | [2] | [3] | [5] | [6] | [7] | [8] | [9] | [10] | [11] | [12] | [13] | [15] | [17] | [18]

CCOC(=O)C(C)OC(=O)c1cc(Oc2ccc(C(F)(F)F)cc2Cl)ccc1[N+](=O)[O-] (stereo not drawn)
not listed: [14] | [16] | DIO2 (gene 1734) | DIO3 (gene 1735)
inactive: all other assays above

N#CN=C1SCCN1Cc1ccc(Cl)nc1
not listed: [2] | [14] | [16] | DIO2 (gene 1734) | DIO3 (gene 1735)
inactive: all other assays above

CS(=O)(=O)c1ccc(C(=O)C2C(=O)CCCC2=O)c([N+](=O)[O-])c1
active: DIO2 (gene 1734) 24.8 µM | DIO3 (gene 1735) 46.3 µM
not listed: [2] | [14] | [15] | [16] | [17]
inactive: all other assays above

O=C1C2CC=CCC2C(=O)N1SC(Cl)(Cl)Cl (stereo not drawn)
active: [1] 9.85 µM | [4] 9.85 µM and 1.97 µM | [5] 16.2 µM | [7] 9.95 µM | [10] 9.85 µM and 16.2 µM | [12] 9.85 µM | [13] 15.6 µM
inactive: [1] | [3] | [5] | [6] | [7] | [8] | [9] | [11] | [12] | [13] | [18]

CC(C)=CC1C(C(=O)OCc2coc(Cc3ccccc3)c2)C1(C)C (stereo not drawn)
active: DIO2 (gene 1734) 38.5 µM | DIO3 (gene 1735) 40.5 µM
not listed: [2] | [14] | [16]
inactive: all other assays above

CCSC(=O)N1CCCCCC1
inactive: [2] | [3] | [5] | [6] | [7] | [8] | [9] | [10] | [11] | [12] | [13] | [18]
active: [1] 3.42 µM | [4] 1.93 µM | [10] 5.75 µM

CCCN(CC)CC1COC2(CCC(C(C)(C)C)CC2)O1 (stereo not drawn)
active: [1] 0.246 µM | [3] 136 nM | [4] 0.223 µM | [5] 0.234 µM | [6] 157 nM | [7] 0.325 µM | [8] 0.257 µM | [9] 0.0933 µM | [10] 0.305 µM | [11] 66.2 nM | [12] 0.272 µM | [13] 0.266 µM | [18] 119 nM

CCN(CC)c1nc(C)cc(OP(=S)(OC)OC)n1
inactive: [3] | [5] | [6] | [8] | [9] | [11]
active: [1] 33 µM | [4] 30.5 µM | [7] 88.6 µM | [10] 30.8 µM | DIO2 (gene 1734) 31.1 µM | [12] 29.5 µM | [13] 28 µM | DIO3 (gene 1735) 25.3 µM | [18] 21800 nM

CC(C)Oc1cccc(NC(=O)c2ccccc2C(F)(F)F)c1
inactive: [2]

CO/N=C(/C1=NOCCO1)c1ccccc1Oc1ncnc(Oc2ccccc2Cl)c1F
inactive: [2] | [8] | DIO2 (gene 1734) | [15]
active: [1] 1.2 µM and 1.05 µM | [3] 789 nM and 637 nM | [4] 968 nM and 1.02 µM | [5] 2.28 µM and 518 nM | [6] 1.23 µM and 858 nM | [7] 2.3 µM and 1.29 µM | [8] 0.52 µM | [9] 527 nM and 449 nM | [10] 1.27 µM and 723 nM | [11] 889 nM | [12] 854 nM and 756 nM | [13] 1.52 µM and 801 nM | DIO3 (gene 1735) 15.9 µM | [18] 401 nM and 924 nM

Cc1c(COC(=O)[C@@H]2[C@H](/C=C(\Cl)C(F)(F)F)C2(C)C)cccc1-c1ccccc1
active: [1] 2.84 µM and 3.36 µM | [3] 768 nM and 2.7 µM | [4] 1.56 µM and 1.65 µM | [5] 3.23 µM and 3.43 µM | [6] 2.29 µM and 1.75 µM | [7] 2.8 µM and 2.26 µM | [8] 2.3 µM | [9] 91.2 nM and 495 nM | [10] 1.51 µM and 1.19 µM | [11] 2.29 µM and 2.33 µM | [12] 665 nM and 864 nM | [13] 440 nM and 649 nM | [18] 142 nM and 269 nM
inactive: [8] | [17]

CC(C)(C)C(=O)C(Oc1ccc(Cl)cc1)n1cncn1 (stereo not drawn)
inactive: [3] | [5] | [6] | [7] | [8] | [9] | [11] | [18]
active: [1] 38.7 µM | [4] 39.6 µM | [10] 38.7 µM | [12] 35.5 µM | [13] 45.9 µM

COP(=O)(OC)O/C(C)=C/C(=O)N(C)C
not listed: [2] | [4] | [14] | [15] | [16] | [17] | DIO2 (gene 1734) | DIO3 (gene 1735)
inactive: all other assays above

CS(=O)(=O)c1cc(C(F)(F)F)ccc1C(=O)c1cnoc1C1CC1
not listed: [14] | [15] | [16] | [17] | DIO2 (gene 1734) | DIO3 (gene 1735)
inactive: all other assays above

N#Cc1c(Cl)cccc1Cl
inactive: [2]
